Test results reported in PubChem BioAssay.
The source made the active and inactive calls.

Experiments:
Albumin (Bos taurus) = Albumin (Bos taurus) (UniProt P02769); test: bovine serum albumin binders on microarray, profiling panel, artefact control for SMM control protein annotation, biochemical, small-molecule microarray, Alexa647 label, 635/667 nm fluorescence (AID 1118); details: BSA-A647 binding, fluorescence 635 nm, higher = more signal;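 further: score merges 667 nm emission intensity and signal-to-noise per printed compound spot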
[1] = small-molecule microarray binders of probe aXIP, primary screen, biochemical, NeuroSMM set, 635/667 nm fluorescence (AID 1119); details: higher = more signal, called active from +8 up or from −8 down;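 further: probe is the protein aXip251-270 applied at 1 µg/mL to compound-printed slides; binding of probe to printed compounds measured as 667 nm fluorescence plus signal to noise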
[2] = small-molecule binders of probe aNOTCH3, primary screen, biochemical, small-molecule microarray, 635/667 nm fluorescence (AID 1120); details: higher = more signal;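 further: probe is a biotin-tagged antibody raised against NOTCH3 rather than NOTCH3 protein; score merges spot fluorescence near 667 nm with spot signal to noise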
[3] = small-molecule binders of probe aNOTCH2, primary screen, biochemical, small-molecule microarray, 635/667 nm fluorescence (AID 1121); details: higher = more signal;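 further: score merges feature fluorescence read at 667 nm with its signal to noise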
[4] = target: Carbonic anhydrase 2 (Homo sapiens) (UniProt P00918); test: CAII small-molecule binders, profiling panel, biochemical, small-molecule microarray, Alexa647-labelled CAII (AID 1122); details: CAII-A647 binding fluorescence, higher = more signal
[5] = COS7 lysate on small-molecule microarray, probe aHis, 635 nm (AID 1123); details: COS7 cell lysate, fluorescence, higher = more signal;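 further: z-score combines 667nm fluorescence intensity with signal-to-noise per printed compound spot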
[6] = compound binding in COS7 lysate, probe aLAP1, primary screen, cell lysate, small-molecule microarray (AID 1124); details: probe aLAP1, fluorescence, higher = more signal;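 further: lysate comes from COS7 cells expressing LAP1 and is applied at 0.3 µg/mL; score merges spot fluorescence near 667 nm with signal-to-noise over triplicate slides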
Sam68 (KHDRBS1) = test: Sam68 small-molecule binders, primary screen, biochemical, small-molecule microarray, 635 nm fluorescence (AID 1125); details: small-molecule microarray binding, higher = more signal;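 further: score merges 667 nm channel intensity with signal to noise over triplicate slides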
[7] = test system: Chordin-like protein 2 (CHRDL2); test: CHRDL2 small-molecule binders, primary screen, biochemical, small-molecule microarray, 635 nm fluorescence (AID 1126); details: small-molecule microarray binding, fluorescence 635 nm; higher = more signal;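 further: printed compound slides probed with Chrdl2 protein at 4 µg/mL for 1 h at 4 C; score merges 667 nm emission intensity with signal to noise over three replicate slides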
[8] = target: Concanavalin-A (Canavalia ensiformis) (UniProt P02866); test: ConA small-molecule binders, primary screen, artefact control for SMM control protein annotation, biochemical, small-molecule microarray, Alexa647 label, 635 nm (AID 1127); details: ConA-A647 binding fluorescence, higher = more signal;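 further: z combines 667 nm emission intensity with signal-to-noise across three replicate slides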
[9] = anti-His antibody binders, primary screen, artefact control for SMM control protein annotation, biochemical, small-molecule microarray, 635 nm fluorescence (AID 1128); details: anti-His Alexa647 antibody binding, higher = more signal;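 further: score merges feature fluorescence with signal-to-noise for each printed compound spot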
[10] = test system: Human papillomavirus type 1a E7 protein (residues 1-88); test: HPV1a E7 small-molecule binders, primary screen, biochemical, small-molecule microarray, residues 1-88, 635 nm (AID 1129); details: small-molecule microarray binding, fluorescence 635 nm; higher = more signal
[11] = target: Focal adhesion kinase 1 (Homo sapiens) (UniProt Q05397); test: small-molecule microarray binders of FAK, primary screen, biochemical, 635/667 nm fluorescence, BSA, DTT (AID 1130); details: PTK2 binding, 635 nm fluorescence, higher = more signal;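 further: composite of spot emission at 667 nm and signal to noise over triplicate slides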
[12] = test system: Fibrinogen (Alexa647-labelled); test: fibrinogen binders on compound microarrays, profiling panel, artefact control for SMM control-protein annotation, biochemical, small-molecule microarray, 635/667 nm fluorescence (AID 1131); details: fibrinogen-A647 binding fluorescence, higher = more signal;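 further: z-score merges 667 nm fluorescence with per-spot signal-to-noise over triplicate slides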
[13] = target: Follistatin (Homo sapiens) (UniProt P19883); test: follistatin binders on small-molecule microarrays, primary screen, biochemical, small-molecule microarray, 635/667 nm fluorescence (AID 1132); details: FST binding, 635 nm fluorescence, higher = more signal
[14] = target: Fibroblast growth factor 2 (Homo sapiens) (UniProt P09038); test: FGF2 binders on small-molecule microarrays, primary screen, biochemical, small-molecule microarray, 635/667 nm fluorescence (AID 1133); details: small-molecule microarray binding, FGF2, fluorescence 635/667; higher = more signal
[15] = mitochondrial membrane potential change in A549 cells, profiling panel, cell-based, JC-1 fluorescence, basal, 24 h, 100 nL (AID 1138); details: higher = more signal;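 further: A549 lung adenocarcinoma cells under basal conditions with no added stimulus; test concentration not given here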
Lefty1 = Lefty1 binders on small-molecule microarrays, primary screen, biochemical, small-molecule microarray, 635/667 nm fluorescence (AID 1139); details: small-molecule microarray binding, fluorescence 635/667; higher = more signal
[16] = test system: wheat germ agglutinin (Triticum aestivum), Alexa647-labelled; test: wheat germ agglutinin binders on compound microarrays, profiling panel, artefact control for SMM control-protein annotation, biochemical, small-molecule microarray, 635/667 nm fluorescence (AID 1140); details: WGA-A647 binding, 635 nm fluorescence, higher = more signal;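 further: score merges 667 nm feature emission with signal to noise over triplicate slides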
[17] = target: Luciferin 4-monooxygenase (Photinus pyralis) (UniProt P08659); test: firefly luciferase enzyme inhibitors, primary screen, biochemical, luminescence, purified enzyme, 2006 set (AID 1141); details: SteadyGlo luminescence, 30 min, higher = more signal, called active from +8 up or from −8 down;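 further: cell-free assay with purified firefly luciferase at 100 ng per well in PBS; test concentration not given here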
Sequence of Luciferin 4-monooxygenase (Photinus pyralis) (P08659 whole entry, looked up): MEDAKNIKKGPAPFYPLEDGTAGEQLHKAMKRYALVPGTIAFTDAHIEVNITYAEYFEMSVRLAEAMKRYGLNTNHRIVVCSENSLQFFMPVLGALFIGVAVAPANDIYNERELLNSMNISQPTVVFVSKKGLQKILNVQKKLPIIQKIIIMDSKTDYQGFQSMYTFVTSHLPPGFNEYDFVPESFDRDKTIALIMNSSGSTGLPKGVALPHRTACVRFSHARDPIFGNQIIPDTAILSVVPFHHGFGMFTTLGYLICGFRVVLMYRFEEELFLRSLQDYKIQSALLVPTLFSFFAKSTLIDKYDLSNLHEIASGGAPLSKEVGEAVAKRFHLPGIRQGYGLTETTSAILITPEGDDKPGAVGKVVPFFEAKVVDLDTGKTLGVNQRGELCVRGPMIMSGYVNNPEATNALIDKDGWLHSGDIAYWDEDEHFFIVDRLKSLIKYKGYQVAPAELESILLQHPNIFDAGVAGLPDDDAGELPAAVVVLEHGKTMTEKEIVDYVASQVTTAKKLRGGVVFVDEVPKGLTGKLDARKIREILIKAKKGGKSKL

Sequence of Fibroblast growth factor 2 (Homo sapiens) (P09038 whole entry, looked up): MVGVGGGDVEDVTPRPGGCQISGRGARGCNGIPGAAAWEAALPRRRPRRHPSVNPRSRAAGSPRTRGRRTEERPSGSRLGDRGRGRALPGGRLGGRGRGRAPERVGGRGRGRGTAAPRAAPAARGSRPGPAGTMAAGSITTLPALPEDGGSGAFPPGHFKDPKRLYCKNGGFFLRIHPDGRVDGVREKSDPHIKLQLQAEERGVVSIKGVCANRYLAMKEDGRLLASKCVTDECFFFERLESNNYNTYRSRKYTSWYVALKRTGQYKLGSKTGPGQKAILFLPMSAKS
Sequence of Focal adhesion kinase 1 (Homo sapiens) (Q05397 whole entry, looked up): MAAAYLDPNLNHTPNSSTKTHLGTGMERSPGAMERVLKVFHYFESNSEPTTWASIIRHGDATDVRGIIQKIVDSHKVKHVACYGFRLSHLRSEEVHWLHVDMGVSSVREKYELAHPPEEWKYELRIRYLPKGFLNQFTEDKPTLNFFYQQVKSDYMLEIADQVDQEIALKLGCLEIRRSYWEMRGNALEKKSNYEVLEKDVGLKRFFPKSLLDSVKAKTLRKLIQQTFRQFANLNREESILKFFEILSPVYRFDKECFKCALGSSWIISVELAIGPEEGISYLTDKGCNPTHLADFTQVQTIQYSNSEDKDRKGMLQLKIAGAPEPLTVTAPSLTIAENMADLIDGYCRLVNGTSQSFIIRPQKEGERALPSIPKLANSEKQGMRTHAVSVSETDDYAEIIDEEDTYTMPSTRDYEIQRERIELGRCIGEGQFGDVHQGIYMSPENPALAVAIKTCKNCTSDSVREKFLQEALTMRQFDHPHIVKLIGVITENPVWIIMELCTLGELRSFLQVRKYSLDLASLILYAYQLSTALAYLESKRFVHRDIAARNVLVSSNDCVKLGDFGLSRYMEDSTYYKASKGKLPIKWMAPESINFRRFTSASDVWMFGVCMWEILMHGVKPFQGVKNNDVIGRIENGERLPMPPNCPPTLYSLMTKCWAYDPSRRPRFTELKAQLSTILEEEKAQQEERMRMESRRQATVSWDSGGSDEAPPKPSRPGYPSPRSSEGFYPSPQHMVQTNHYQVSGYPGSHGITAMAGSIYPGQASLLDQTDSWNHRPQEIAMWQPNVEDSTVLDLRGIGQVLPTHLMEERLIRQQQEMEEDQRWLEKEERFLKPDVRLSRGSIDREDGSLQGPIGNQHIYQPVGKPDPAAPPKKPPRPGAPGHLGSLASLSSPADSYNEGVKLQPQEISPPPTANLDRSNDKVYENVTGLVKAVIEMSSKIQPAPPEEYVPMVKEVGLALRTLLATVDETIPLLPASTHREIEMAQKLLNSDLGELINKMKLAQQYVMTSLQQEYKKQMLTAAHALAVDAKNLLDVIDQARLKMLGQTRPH
Sequence of Follistatin (Homo sapiens) (P19883 whole entry, looked up): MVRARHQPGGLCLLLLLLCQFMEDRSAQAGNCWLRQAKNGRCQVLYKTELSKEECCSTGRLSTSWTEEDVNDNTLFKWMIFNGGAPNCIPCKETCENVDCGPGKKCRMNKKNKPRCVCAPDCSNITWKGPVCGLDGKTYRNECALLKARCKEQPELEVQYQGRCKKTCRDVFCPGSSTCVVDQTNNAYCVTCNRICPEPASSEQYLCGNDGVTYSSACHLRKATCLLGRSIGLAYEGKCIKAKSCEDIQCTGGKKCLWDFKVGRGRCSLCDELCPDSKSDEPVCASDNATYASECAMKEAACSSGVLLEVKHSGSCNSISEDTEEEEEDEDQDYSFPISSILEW
Sequence of Concanavalin-A (Canavalia ensiformis) (P02866 whole entry, looked up): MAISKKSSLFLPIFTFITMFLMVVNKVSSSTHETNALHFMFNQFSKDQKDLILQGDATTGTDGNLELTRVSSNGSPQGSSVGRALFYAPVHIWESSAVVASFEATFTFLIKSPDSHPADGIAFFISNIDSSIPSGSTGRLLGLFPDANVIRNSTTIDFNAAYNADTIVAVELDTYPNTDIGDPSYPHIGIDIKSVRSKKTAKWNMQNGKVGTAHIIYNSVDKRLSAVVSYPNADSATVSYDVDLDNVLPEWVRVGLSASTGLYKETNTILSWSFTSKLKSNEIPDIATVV
Sequence of Albumin (Bos taurus) (P02769 whole entry, looked up): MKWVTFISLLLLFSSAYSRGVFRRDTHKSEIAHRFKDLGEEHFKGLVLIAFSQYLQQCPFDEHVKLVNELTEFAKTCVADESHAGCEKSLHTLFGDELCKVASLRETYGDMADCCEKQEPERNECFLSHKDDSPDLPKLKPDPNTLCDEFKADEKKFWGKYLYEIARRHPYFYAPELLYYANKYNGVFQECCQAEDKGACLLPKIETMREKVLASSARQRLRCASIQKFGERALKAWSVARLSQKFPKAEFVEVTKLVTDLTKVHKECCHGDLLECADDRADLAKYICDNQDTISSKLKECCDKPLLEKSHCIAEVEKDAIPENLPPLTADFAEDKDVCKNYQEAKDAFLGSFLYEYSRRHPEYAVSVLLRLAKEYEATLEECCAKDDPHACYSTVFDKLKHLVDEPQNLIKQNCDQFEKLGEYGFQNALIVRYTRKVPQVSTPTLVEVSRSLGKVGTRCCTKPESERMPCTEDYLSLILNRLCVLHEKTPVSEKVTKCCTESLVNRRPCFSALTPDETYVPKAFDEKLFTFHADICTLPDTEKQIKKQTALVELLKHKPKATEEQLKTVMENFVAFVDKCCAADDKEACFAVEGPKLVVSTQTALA

Row | SMILES | composite z-score (Albumin (Bos taurus)) | composite Z-score [1] | composite z-score [2] | composite z-score [3] | composite z-score [4] | composite z-score [5] | composite z-score [6] | composite z-score (Sam68 (KHDRBS1)) | composite z-score [7] | composite z-score [8] | composite z-score [9] | composite z-score [10] | composite z-score [11] | composite z-score [12] | composite z-score [13] | composite z-score [14] | z-score [15] | composite z-score (Lefty1) | composite z-score [16] | z-score [17]
1 | COC(=O)C1(Cc2ccccc2)C=C2C(=C(c3ccccc3)C(=O)C2C)CN1 (stereo not given) | 0.544 | 0.257 (inactive) | 1.59 | 0.839 | 0.725 | 2.3 | 0.906 | -0.305 | 0.0887 | -1.56 | 1.76 | 1.11 | -0.0788 | 0.152 | -0.111 | 0.404 | 0.408 | -0.586 | 0.943 | 1.98 (inactive)
2 | C=CCOC(=O)[C@H]1[C@@H]2C(=O)O[C@@H](c3ccccc3)[C@@H](c3ccccc3)N2[C@@H](c2ccc(OCCOC(=O)[C@H]3C[C@H]4C(=O)N[C@@H](Cc5ccccc5)C(=O)N4[C@H]3c3cccc(OCCO)c3)cc2)[C@]12C(=O)Nc1ccc(I)cc12 | -0.291 | 1.02 (inactive) | 0.071 | -0.117 | 0.487 | -0.0456 | 0.335 | 1.28 | 1.25 | 1.12 | 2.34 | 1.16 | 0.41 | 0.948 | 1.2 | 1.71 | -1.41 | 1.35 | 0.324 | -0.65 (inactive)
3 | COc1ccc([Si](C)(C)[C@H]2[C@H](CCn3cc([C@H](O)c4ccccc4)nn3)O[C@@]3(C(=O)N(Cc4cccc(N5C(=O)c6cccc7cccc5c67)c4)c4ccccc43)[C@@H]2C)cc1 | 0.145 | 0.674 (inactive) | -0.185 | -0.159 | 0.339 | 0.501 | -0.0631 | 0.258 | -1.54 | -0.24 | -0.953 | -0.859 | -0.435 | -0.678 | -1.64 | -1.03 | 0.647 | -1.36 | -0.76 | 0.119 (inactive)
4 | C=CC[C@H](OC(=O)Nc1ccc(OC)cc1)c1ccc(O)c2ccccc12 | -0.343 | -0.192 (inactive) | 0.0539 | -0.124 | 0.289 | 0.865 | -0.0938 | 1.3 | 1.18 | 1.09 | 1.15 | 1.16 | 0.531 | 0.305 | 1.3 | 1.64 | -1.43 | 0.907 | 0.616 | -6.26 (inactive)
5 | CON(C)C(=O)C=C1C[C@@H](c2cccc(Cl)c2)O[C@@H](c2cccc(Cl)c2)O1 | 0.268 | 0.294 (inactive) | 0.0897 | -0.131 | 0.628 | 0.339 | 0.166 | 0.474 | 0.648 | 1.01 | 1.15 | 0.878 | 0.441 | 0.472 | 0.412 | 0.372 | 3.69 | 0.669 | 0.462 | -0.344 (inactive)
6 | C=CCC(OC(C)=O)[C@@H]1[C@@H](N(Cc2cc3ccccc3o2)C(=O)Cc2ccc(F)cc2)c2cc(OCCCO)ccc2N1C(=O)c1ccc2ccccc2n1 (stereo not given in full) | 0.124 | -0.16 (inactive) | -0.136 | -0.104 | -0.183 | 0.178 | 0.104 | -0.847 | 0.344 | -0.0002 | 0.055 | -0.694 | 0.0919 | 0.271 | 0.147 | -0.0144 | 0.728 | -0.189 | 0.0937 | -0.997 (inactive)
7 | C=CCNC(=O)[C@@H]1[C@H]2C(=O)O[C@H](c3ccccc3)[C@H](c3ccccc3)N2[C@H](c2ccccc2OCCO)[C@@]12C(=O)N(C(=O)OCCOC)c1ccc(C#CC3=CCCCC3)cc12 | 0.706 | 2.45 (inactive) | -0.0699 | -0.0664 | 0.467 | 1.76 | -0.218 | 1.28 | 0.741 | 1.12 | 1.66 | 1.19 | 0.636 | 0.682 | 1.01 | 1.43 | -0.663 | 0.949 | 0.762 | -1.53 (inactive)
8 | CCN(CC)c1ccc(N2CC=CC34O[C@@H]5/C=C\CCC(C)OC(=O)C5[C@H]3C(=O)N(CCO)[C@@H]4C2=O)cc1 (stereo not given in full) | -0.694 | 0.736 (inactive) | -0.152 | -0.132 | 0.818 | 1.87 | 0.711 | 0.153 | -1.01 | -0.242 | 2.08 | -0.204 | 0.235 | -1.45 | -0.69 | -0.734 | 0.431 | -0.171 | 0.144 | -0.801 (inactive)
9 | O=C1O[C@@H](c2ccccc2)[C@@H](c2ccccc2)N2[C@@H](c3ccccc3OCCO)[C@]3(C(=O)Nc4ccc(C#CCCO)cc43)[C@@H](C(=O)Nc3nc4ccccc4s3)[C@H]12 | 0.792 | 0.229 (inactive) | 0.302 | 0.0203 | 0.428 | 1.28 | 1.33 | 1.31 | 0.529 | 1.14 | 2.3 | 1.21 | 0.487 | 0.956 | 1.33 | 0.737 | -2.04 | 1.55 | 1.23 | -0.778 (inactive)
